Sampled rows, rich in hits. Any-hit rate of the full collection: about 17%.
HT1080 IDH1KD tx = qHTS for induction of synthetic lethality in tumor cells producing 2HG: qHTS for the HT-1080-IDH1KD cell line; Potency, µM (doses to about 46.1 µM), without a hit: at the top dose activity, negative = toxicity, hits mostly cytotoxic; hit rate 2% among 360,000; HT-1080 IDH1 knockdown viability, ATP luminescence, 48 h; AID 686971, 2013;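 note: 0% = DMSO wells and -100% = cell-free medium wells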
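Using the IDH1-knockdown HT-1080 line run in the same batch and compound series as the NT line, viability after 48 h at 37 °C was determined by CellTiter-Glo luminescence and expressed as % activity.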
TDP1 cell CPT = qHTS for Inhibitors of human tyrosyl-DNA phosphodiesterase 1 (TDP1): qHTS in cells in presence of CPT | chicken DT40 Tdp1-/-;hTDP1 cells + 20 nM CPT, ATP luminescence, 48 h | Potency, µM (top dose mostly 46.2 µM), inactives show at the top dose activity change, negative = growth inhibition, actives largely listed as inhibitors | hit rate 12% among 420,000; note: % is set by controls: 0 for no effect and ±100 for the full control effect; nearly all actives have a fitted effect of over 55% in size
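Cell growth measured by CellTiter-Glo luminescence after a minimum 48 h, 37 C compound exposure with 20 nM CPT in Tdp1-knockout DT40 cells stably expressing hTDP1, seeded 400/well; qHTS titration format.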
TGFb inhibitor = qHTS for Inhibitors of TGF-b. Potency, µM (series often up to 46.1 µM), for the others: top-dose activity, negative = inhibition, actives largely listed as inhibitors. AID 588855, 2011. hit rate 1.2% among 410,000. HepG2 CAGA-GFP TGF-b/SMAD3 reporter, GFP fluorescence, 18 h; TGF-beta stimulated, 500 pg/mL final; note: % is set by controls: 0 for no effect and ±100 for the full control effect; nearly all actives have a fitted effect of over 65% in size
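Using HEPG2 CAGA-GFP reporter cells at 1000 cells/well, we pinned test compounds, stimulated with recombinant TGF-beta (500 pg/mL final) and measured total well GFP after 18 h.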
DT40 TDP1 no CPT = qHTS for Inhibitors of human tyrosyl-DNA phosphodiesterase 1 (TDP1): qHTS in cells in absence of CPT | DT40 Tdp1-/- hTDP1 cells, no CPT, ATP luminescence, 48 h | Potency, µM (titrated, usually from 46.2 µM), for the others: top-dose activity change, negative = growth inhibition, actives largely listed as inhibitors | hit rate 15% among 420,000 | AID 686978, 2013; note: % is set by controls: 0 for no effect and ±100 for the full control effect; nearly all actives have a fitted effect of over 55% in size
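Compound effects on proliferation are scored in DT40 Tdp1-/-;hTDP1 cells in the absence of CPT. ATP levels (CellTiter-Glo luminescence) are recorded after a ≥48 hr, 37 °C incubation.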
HepG2 tox = qHTS for Inhibitors of TGF-b: Cytotox Counterscreen | HepG2 CAGA-GFP viability, ATP luminescence, 18 h | Potency, µM (doses to about 46.1 µM), without a hit: top-dose activity change, negative = cytotoxicity, usual class: cytotoxic | hit rate 0.76% among 410,000 | AID 588856, 2011
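CellTiter-Glo luminescence gave cytotoxicity after 18 hours at 37 degrees C. The cells were HepG2 CAGA-GFP in 1% FBS DMEM, stimulated with 500 pg/mL TGF-beta after compound addition. %Activity was normalised to no-cell wells (complete cell-killing) and DMSO (no toxicity), and curves were fitted and classified.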
HT1080-NT tox = qHTS for induction of synthetic lethality in tumor cells producing 2HG: qHTS for the HT-1080-NT fibrosarcoma cell line; Potency, µM (top dose mostly 46.1 µM), for inactives: at the highest dose activity, negative = less viability, most hits filed as cytotoxic; HT-1080-NT fibrosarcoma viability, CellTiter-Glo ATP luminescence, 48 h; hit rate 1.6% among 360,000;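 note: NT is the 2HG producing partner of a matched IDH1 knockdown line; 0% = DMSO-treated cells and -100% = media-only wells without cells; nearly all actives have a fitted effect of over 55% in size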
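Toxicity toward the 2HG-producing NT line was scored as %Activity, normalised to DMSO and no-cell wells, from CellTiter-Glo luminescence after 48 hours' treatment.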
* marks the source's active call; other numbers are inactive results; ? = inconclusive; . = no result shown; [ ] = dose if it differs, or a comment. Calls come from the whole dose curve; as a rule, active = well fitted curve in the direction sought with a large enough effect; inconclusive = small, poorly fitted or top-dose-only effect, or another doubt; inactive = no such curve, though single readings can be large; an effect the other way counts as inactive or inconclusive. Potency is the fitted concentration of half-maximal effect.

SMILES | HT1080 IDH1KD tx | TDP1 cell CPT | TGFb inhibitor | DT40 TDP1 no CPT | HepG2 tox | HT1080-NT tox
O=C(Nc1cccc(Cl)c1Cl)c1snnc1-c1ccccc1 | 1%[9.24 µM] | -21% | -2% | ? | 0% | -4%
CC1(C)S[C@@H]2[C@H](NC(=O)COc3ccccc3)C(=O)N2[C@@H]1C(=O)OCc1cccc2cccnc12 | . | 12% | ? | -13% | 10% | .
COc1cc(CNc2ccc(N3CCCC3)cc2)ccc1OCc1ccccc1F | -4% | 3.7µM* | -7% | 4.6µM* | -24% | -7%
O=C1S/C(=C/c2ccccc2F)C(=O)N1CCN=C1NS(=O)(=O)c2ccccc21 | -8% | 16µM* | -2% | ? | -10% | -3%
Cc1nn(-c2ccccc2)c2c1C(O)CC(C)(C)C2 (stereo not drawn) | -3% | 5% | -4% | 3% | -16% | -2%
CCN(/C=N/c1sc2c(c1C#N)CCCCC2)CC | 4% | ? | 0% | 21µM* | 46% | 2%
COc1ccccc1NS(=O)(=O)c1ccc(C(=O)N2CCN(c3ccccn3)CC2)cc1 | 3% | 23µM* | -14% | 13µM* | -5% | 7%
CCS(=O)(=O)NC(C)C(c1cccs1)N1CCN(c2ccc(OC)cc2)CC1 (stereo not drawn) | 15% | 21µM* | -5% | 23µM* | -18% | -4%
Cc1cc2oc3ccc(NCCCn4ccnc4)cc3c(=O)c2cc1C | ? | ? | 103% | 15µM* | -33% | ?
CC(=O)NCCNc1nc(NCc2cccs2)nc2ccsc12 | 11% | -3% | -1% | ? | -1% | -2%
CCOc1c(Cl)cc(/C=C/C(=O)N(CC)CC(=O)NCc2cccs2)cc1OC | 5% | ? | -8% | ? | 1% | 0%
COc1ccc(N2CCN(CC(O)COc3ccccc3C(C)(C)C)CC2)cc1 (stereo not drawn) | . | ? | ? | ? | -42% | .
Cc1nn(-c2cc(C)c3ccccc3n2)c2c1CCC2 | 15% | ? | -1% | 23µM* | 0% | 23%
COC(=O)Cc1sc(-c2ccccn2)nc1-c1ccccc1 | 1% | ? | -13% | 16µM* | 3% | 15%
O=C(Nc1ccc2c(c1)CCCN2C(=O)c1cccs1)c1cccc(C(F)(F)F)c1 | . | 13µM* | -7% | 9.2µM* | -10% | .
CCC1CN(C(=O)NCc2cccc(OC)c2)c2cc(Cl)ccc2O1 (stereo not drawn) | -6% | 15µM* | ? | ? | -27% | -2%
CCOC(=O)c1cnc2c(ccc3ccccc32)c1Nc1ccc(OC)c(OC)c1 | . | 4.6µM* | -16% | 4.6µM* | -54% | .
CN=C1S/C(=C\c2ccc(N3CCCC3)c(F)c2)C(=O)N1C | -9% | ? | -2% | ? | -13% | 4%
CC(=O)Nc1ccc(C(=O)N2CCCC(c3cc(C(=O)NCc4ccc(F)cc4)no3)C2)cc1 (stereo not drawn) | -8% | ? | -23% | ? | -23% | -7%
CCOC(=O)c1cccc(NC(=O)c2cn(-c3cccc(OC)c3)c(=O)c3ccccc23)c1 | . | -4% | -2% | -15% | -6% | .
CCC(=O)Nc1cccc(-n2nnnc2SCC(=O)N2CCCCC2)c1 | 1% | -9% | 6% | 2% | -3% | 8%
Cc1ccccc1C(=O)Nc1ccc(S(=O)(=O)NCC2CCCO2)cc1 (stereo not drawn) | -1% | 10µM* | -10% | 13µM* | -4% | 6%
CCc1nc2sc3c(c2c(=O)n1NC(=O)CCl)CCCC3 | ? | 21µM* | 56% | ? | -68% | -22%
Fc1ccc(NC(=S)Nc2ccc(Cl)cc2)cc1 | -11% | ? | ? | 23µM* | -21% | ?
Clc1cccc(Oc2cnns2)c1Cl | 0% | ? | 7% | 26µM* | 3% | 0%
SMILES | HT1080 IDH1KD tx | TDP1 cell CPT | TGFb inhibitor | DT40 TDP1 no CPT | HepG2 tox | HT1080-NT tox
CC(=O)N(c1ccccc1)C1CC(C)N(C(=O)c2ccccc2)c2ccccc21 (stereo not drawn) | 15% | 8.2µM* | ? | 7.3µM* | -4% | -1%
COc1ccccc1CCc1nnc(CCC(=O)NCCC2CCCCO2)o1 (stereo not drawn) | 5% | -25% | 3% | -28% | 3% | 6%
Cc1cc(C)nc(NC(=NCCc2c[nH]c3ccccc23)NC(=O)c2ccco2)n1 | -16% | 21µM* | ? | 10µM* | -8% | -12%
CCCC(=O)Nc1cccc(S(=O)(=O)N(C)c2ccccc2)c1 | 1% | 16µM* | -1% | ? | 5% | 6%
CC(C)N1CCC(C)(C(=O)Nc2ccc(Cl)c(Cl)c2)C1 (stereo not drawn) | -8% | ? | 18% | ? | 3% | -25%
COc1cc(NC(=O)C2CCN(S(=O)(=O)c3c(C)noc3/C=C/c3ccccc3F)CC2)cc(OC)c1OC | . | ? | -26% | 23µM* | -10% | .
O=c1n(Cc2ccc(F)cc2Cl)c2ccccc2c2nc(-c3ccccc3)nn12 | . | -4% | 13% | 0% | -15% | .
COCCNC(=O)C1(C)CCCN(C(=O)c2c(-c3ccccc3)noc2C)C1 (stereo not drawn) | 19% | -3% | 7% | -12% | 9% | 2%
CC1C(c2ccccc2)=NNc2nc3c(c(=O)n(C)c(=O)n3C)n21 (stereo not drawn) | 8% | ? | -5% | 12µM* | 8% | 10%
CC1(C(=O)NS(=O)(=O)c2cccs2)CCN1C(=O)CC1CCCCC1 (stereo not drawn) | 16% | -5% | 5% | 4% | -2% | 19%
CC(=O)Nc1ccc(NC(=O)C(C)OC(=O)c2ccc3[nH]c(C)c(C)c3c2)cc1 (stereo not drawn) | -3% | 4% | 3% | -16% | 0% | -14%
